RAD54 inh = blocks human RAD54 Holliday junction branch migration; Q92698; FAM/BHQ fluorescence; inhibition, % at 10.4 µM; 0.14% of 360,000 active; AID 602329;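 active = mean normalized replicate activity at least 40 and at least half of replicates scoring 40 or more; inconclusive = only one of the two criteria met; inactive = mean below 40 and under half of replicates reaching 40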;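 note: 0% = median of neutral control wells and 100% = median of positive control wells; inhibitors cause a drop in the FAM fluorescence signal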
Target sequence (Q92698 whole entry, looked up): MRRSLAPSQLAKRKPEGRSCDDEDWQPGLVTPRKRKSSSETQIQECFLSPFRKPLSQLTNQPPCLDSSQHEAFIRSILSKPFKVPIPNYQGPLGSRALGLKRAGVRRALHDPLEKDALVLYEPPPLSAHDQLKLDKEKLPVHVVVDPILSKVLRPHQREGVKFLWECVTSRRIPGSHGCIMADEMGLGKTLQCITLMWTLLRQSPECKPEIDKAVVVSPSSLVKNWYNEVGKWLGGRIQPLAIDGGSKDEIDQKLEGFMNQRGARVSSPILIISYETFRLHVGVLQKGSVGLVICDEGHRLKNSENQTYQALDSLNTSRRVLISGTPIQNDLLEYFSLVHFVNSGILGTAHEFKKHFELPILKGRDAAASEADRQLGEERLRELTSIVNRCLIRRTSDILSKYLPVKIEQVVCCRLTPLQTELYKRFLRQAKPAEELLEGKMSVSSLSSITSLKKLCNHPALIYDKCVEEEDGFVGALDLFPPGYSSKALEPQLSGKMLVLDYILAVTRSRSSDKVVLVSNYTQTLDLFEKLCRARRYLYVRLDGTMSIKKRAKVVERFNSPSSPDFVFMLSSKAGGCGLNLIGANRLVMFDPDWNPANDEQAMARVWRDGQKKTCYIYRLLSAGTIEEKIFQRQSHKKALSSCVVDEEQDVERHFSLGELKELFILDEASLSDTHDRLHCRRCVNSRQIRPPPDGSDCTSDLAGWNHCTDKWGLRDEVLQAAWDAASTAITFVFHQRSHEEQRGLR
INS-1E GSIS act = primary screen for activators of insulin secretion dependent on glucose, INS-1E cells, GLuc reporter luminescence; AID 743287; INS-1E GLuc reporter insulin secretion, 2-3 h; activation, % at 16.6 µM; 0.61% of 370,000 active;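 active = lowest replicate activation of at least 40%, so every replicate reaches that level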;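 note: 0% = median of neutral control wells and 100% = median of IBMX positive control wells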
dFosB activator = activators of mouse delta FosB homodimer. P13346. purified delta FosB, TAMRA-CDK5 oligo fluorescence polarization; percent of positive-control signal above neutral wells. activation, % at 25 µM. 0.99% of 340,000 active. AID 493131;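 active = mean activation above about 17%, with every replicate also reaching it, limit read from the data, passing the limit was not always enough; inconclusive = only one of the two conditions met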
AF4-AF9 inh = MLL-AF4/AF9 protein interaction inhibition; P42568; AlphaScreen, biotin-AF4 peptide binding to FLAG-AF9; inhibition, % at 10 µM; 0.47% of 350,000 active; AID 651704;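 active = every replicate reaching a set inhibition limit, whatever the replicate mean, cut at about 25% in these data; inconclusive = mean inhibition reaches that limit but some replicates miss it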;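 note: 0% = plate neutral control median and 100% = total signal loss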
RAD52 anneal inh = RAD52 (human) annealing inhibition; recombinant RAD52 DNA annealing, FRET fluorescence; inhibition, % at 18.7 µM; AID 651710; 0.46% of 360,000 active; P43351;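 active = every replicate showing at least 50% inhibition; inconclusive = mean inhibition at least 50% but not in every replicate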
DENV2 CPE = DENV2-induced cell death inhibition; DENV2-infected cells, cytopathic effect rescue, plate reader; CPE inhibition, % at 9.99 µM; 1.7% of 350,000 active; in the data active = CPE inhibition above about 20%, passing the limit was not always enough; inconclusive = no clear call, values can overlap the other calls; tested in BHK-21 cells;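 note: 0% = median of neutral control wells and 100% = median of positive control wells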
RAD52 DNA ctr = counter-screen for RAD52 inhibitors: DNA binding compounds | shares compounds with RAD52 anneal inh | 8% of 1,000 active | AC50, µM | Salmon sperm DNA/acridine orange FP displacement;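 active = fitted half-maximal concentration for signal loss at or below twice the highest dose tested, in every separate run, actives reach about 64 µM in these data; inconclusive = runs disagree, or flat partial signal loss, or poor fit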
The depositor's hits bear a star; i = inactive; ? = inconclusive; nt = no result given. The list is not random: actives were taken first. Their share in the collection is about 3.1%.

SMILES | RAD54 inh | INS-1E GSIS act | dFosB activator | AF4-AF9 inh | RAD52 anneal inh | DENV2 CPE | RAD52 DNA ctr
Cc1c(C)n(C)c2ccc(C(=O)NCCCN3CCN(C)CC3)cc12 | 10 | -10 | -6 | 14 | 74* | 1 | i
C#CCOCCOCCOCCNc1nc(N2CCN(C(=O)Cn3cc(CCCN=C(N)N)nn3)CC2)nc(N2CCN(C(=O)[C@H](CCCCN)n3cc(CCCC)nn3)CC2)n1 | -22 | 16 | 7 | 15 | 51* | -1 | i
CC(=O)Nc1cccc2c1O[C@H](CN(C)S(C)(=O)=O)[C@H](C)CN(C)C2=O | nt | 4 | nt | nt | nt | nt | nt
CCN1CCN(CCCNC(=O)c2ccc(/C=C3/Sc4ccccc4N(Cc4ccccc4F)C3=O)cc2)CC1 | 54* | 100* | -359 | 8 | 76* | 4 | i
COc1ccc(OC)c(N/C(N)=N/c2nc(C)cc(C)n2)c1 | -4 | 7 | -4 | 5 | 50* | -4 | i
C[C@@H]1CN([C@H](C)CO)C(=O)c2cc(-c3cncnc3)cnc2O[C@@H]1CN(C)C(=O)Nc1ccc2c(c1)OCO2 | -4 | 7 | nt | -3 | -3 | 8 | nt
COc1cccc2nc3c(C(=O)NCCN(C)C)cccc3cc12 | nt | -2 | -39 | 5 | 81* | 17 | 34µM*
CCNC(=O)Nc1ccc2c(c1)C(=O)N(C)[C@H]1CC[C@H](CC(=O)Nc3ccccc3F)O[C@@H]1CO2 | 6 | -4 | nt | nt | nt | 2 | nt
CCCC(=O)Nc1ccc2c(c1)C(=O)N(C)[C@H]1CC[C@@H](CC(=O)NCC3CC3)O[C@@H]1CO2 | -2 | 6 | nt | -1 | 0 | ? | nt
CN(C)c1ccc(NC(=O)CN2CCC(NC(=O)C3CCCCC3)CC2)cc1 | nt | -2 | 3 | 51* | 72* | 4 | i
CN1CCN(C2Cc3cc(Cl)ccc3Sc3cc(F)ccc32)CC1 (stereo not drawn) | nt | 4 | -1 | 17 | 54* | -16 | i
NC(c1ccccc1)c1csc(Nc2ccc(C(=O)c3ccccc3)cc2)n1 (stereo not drawn) | -12 | -7 | nt | 7 | 62* | -7 | i
C[C@@H]1CN([C@@H](C)CO)C(=O)c2cc(NC(=O)CCCN(C)C)ccc2O[C@@H]1CN(C)S(C)(=O)=O | -5 | 12 | nt | -3 | -3 | 4 | nt
O=C(C[C@H]1CC[C@H]2[C@@H](COC[C@@H](O)CN2Cc2cc(F)ccc2F)O1)N[C@@H]1CCN(Cc2ccccc2)C1 | -2 | -1 | nt | 4 | -11 | -5 | nt
COc1ccc(NC(=O)Cn2nnc(C(=O)NCc3ccc(C)cc3)c2N)cc1Cl | -3 | 2 | 7 | 0 | -8 | -4 | nt
C#CCOCCOCCOCCNc1nc(N2CCN(C(=O)[C@H](CO)n3cc([C@@H](N)C(C)C)nn3)CC2)nc(N2CCN(C(=O)[C@H](CCCCN)n3cc([C@@H](N)[C@H](C)CC)nn3)CC2)n1 | -26 | nt | 10 | 42* | 61* | nt | i
C[C@@H]1CCCCO[C@H](CN(C)C(=O)C2CCCCC2)[C@@H](C)CN([C@@H](C)CO)C(=O)c2cc(NS(=O)(=O)c3ccc(F)cc3)ccc2O1 | -6 | -11 | nt | 5 | 6 | 2 | nt
CN(C)CCCNc1nc2cc(-c3cnn(C)c3)sc2c(=O)n1C | 35 | 10 | nt | ? | 59* | -1 | i
COc1ccc(C2c3ccc4ccccc4c3Oc3ncn(CCCN(C)C)c(=N)c32)cc1 (stereo not drawn) | 23 | 0 | -5 | 33* | 80* | 4 | i
O=C(Nc1cccc(C(=O)Nc2cccc(Br)c2)c1)c1ccccc1 | -3 | -5 | -7 | -3 | 94* | 12 | i
C[C@H]1CN([C@@H](C)CO)C(=O)c2cccc(NC(=O)c3ccc(-c4nccs4)cc3)c2O[C@H]1CN(C)C(=O)Nc1ccccc1 | -5 | 16 | nt | -3 | -15 | -1 | nt
CN(C)CC(=O)Nc1ccc2c(c1)[C@@H]1C[C@@H](CC(=O)NCc3ccncc3)O[C@@H](CO)[C@@H]1O2 | -8 | -26 | nt | -2 | -11 | 4 | nt
C[C@H]1CN([C@@H](C)CO)C(=O)Cc2cc(NS(C)(=O)=O)ccc2O[C@H]1CN(C)C(=O)NC1CCCCC1 | -4 | 6 | nt | -2 | -2 | 7 | nt
CC[C@@H](C)[C@@H]1CN([C@@H](CN2CCC[C@H]2CN2C(N)=NC[C@H]2CC(C)C)C(C)C)C(=N)N1CCc1ccc(Cl)c(Cl)c1 | 14 | 12 | 10 | 20 | 50* | 11 | i
COc1cccc(OCC(O)CN2CCN(CCN3C(=O)c4cccc5cccc(c45)C3=O)CC2)c1 (stereo not drawn) | nt | -5 | ? | 17 | 91* | -5 | ?
SMILES | RAD54 inh | INS-1E GSIS act | dFosB activator | AF4-AF9 inh | RAD52 anneal inh | DENV2 CPE | RAD52 DNA ctr
CN(C)CCNC(=O)c1cccc2[nH]c(-c3ccncc3)nc12 | nt | 5 | 38* | -1 | 50* | 9 | 52µM*
CCCCCCCCCCCCCCCC[n+]1cccc(C(=O)N(CC)CC)c1 | 40 | nt | 16 | 4 | 88* | 5 | i
COc1ccc(NC(=O)Nc2ccc3c(c2)C(=O)N([C@H](C)CO)C[C@H](C)[C@@H](CN(C)CC2CC2)OCCCC[C@@H](C)O3)cc1 | 6 | 6 | nt | 16 | 26 | 8 | nt
CO[C@H]1CN(C)C(=O)c2cc(NC(=O)CC(F)(F)F)ccc2OC[C@H](C)N(CCC(F)(F)F)C[C@@H]1C | 1 | -10 | nt | -3 | -15 | -5 | nt
CC=Cc1ccc2n(c1=O)C[C@H]1[C@H](CO)[C@@H](C(=O)NCc3ccccc3)[C@@H]2N1C (mixture of isomers) | -2 | 7 | nt | 0 | nt | 1 | nt
COc1ccc(/C=C2\Sc3ccc(C(=O)NCCCN4CCCC4)cc3N(C)C2=O)cc1OC | 24 | 5 | -28 | 5 | 66* | -1 | i

Bioassay records: PubChem, Broad Institute
